Assays:
Assay in all cases: PBM binding z-score (relative to random genomic background probes); higher = stronger binding; sequences stand for … in GC…GCGATTGACAGCGTAGAATGAAGG
[1] = test system: FXR:RXRa (NR concentration 270 nM, RXRa partner concentration 90 nM)
Procedure, shortened: (§1)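 Custom Agilent 4×180K protein-binding microarrays carried double-stranded probes. Their 34-nt variable regions held direct-repeat seeds, single-nucleotide variants, half-site ablations and random human genomic background sequences. Arrays were incubated 1 h with ligand-free nuclear receptor dimers in PBS pH 7.4, 2% milk, 0.02% Triton X-100, 1 mM DTT, 0.2 mg/mL BSA and 0.4 mg/ml salmon testes DNA. Antibodies against each partner (one per run) detected binding, and scanned fluorescence was regression-normalized. Binding z-scores use random background probes as reference.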

[2] = test system: LXRa:RXRa (NR concentration 270 nM, RXRa partner concentration 90 nM)
Procedure, shortened: as §1

[3] = test system: LXRa homodimer (NR concentration 270 nM)
Procedure, shortened: as §1

[4] = test system: LXRb:RXRa (NR concentration 270 nM, RXRa partner concentration 90 nM)
Procedure, shortened: as §1

[5] = test system: LXRb homodimer (NR concentration 270 nM)
Procedure, shortened: as §1

[6] = test system: PPARa:RXRa (NR concentration 270 nM, RXRa partner concentration 90 nM)
Procedure, shortened: as §1

[7] = test system: PPARg:RXRa (NR concentration 180 nM, RXRa partner concentration 90 nM)
Procedure, shortened: as §1

[8] = test system: PPARg:RXRa 270nM:90nM, anti-RXR (NR concentration 270 nM, RXRa partner concentration 90 nM)
Procedure, shortened: as §1

[9] = test system: PPARg:RXRa 30nM:10nM, anti-RXR (NR concentration 30 nM, RXRa partner concentration 10 nM)
Procedure, shortened: as §1

[10] = test system: PPARg:RXRa 90nM:30nM, anti-RXR (NR concentration 90 nM, RXRa partner concentration 30 nM)
Procedure, shortened: as §1

[11] = test system: PPARg:RXRa DBDmut IVT, anti-RXR (DBD mutation: RXRa K156A/R161A, NR concentration 270 nM, RXRa partner concentration 90 nM)
Procedure, shortened: as §1

[12] = test system: PPARg:RXRa IVT, anti-PPARg (NR concentration 270 nM, RXRa partner concentration 90 nM)
Procedure, shortened: as §1

[13] = test system: PPARg DBDmut:RXRa IVT, anti-PPARg (DBD mutation: PPARg1 K132A/R137A, NR concentration 270 nM, RXRa partner concentration 90 nM)
Procedure, shortened: as §1

[14] = test system: PPARg DBDmut IVT, anti-PPARg (DBD mutation: PPARg1 K132A/R137A, NR concentration 270 nM)
Procedure, shortened: as §1

[15] = test system: PPARg homodimer (NR concentration 180 nM)
Procedure, shortened: as §1

[16] = test system: PXR:RXRa (NR concentration 270 nM, RXRa partner concentration 90 nM)
Procedure, shortened: as §1

[17] = test system: PXR homodimer (NR concentration 270 nM)
Procedure, shortened: as §1

[18] = test system: RARa:RXR (NR concentration 270 nM, RXRa partner concentration 90 nM)
Procedure, shortened: as §1

[19] = test system: RARa homodimer (NR concentration 270 nM)
Procedure, shortened: as §1

[20] = test system: RARb:RXRa (NR concentration 270 nM, RXRa partner concentration 90 nM)
Procedure, shortened: as §1

Sequence | PBM binding z-score [1] | PBM binding z-score [2] | PBM binding z-score [3] | PBM binding z-score [4] | PBM binding z-score [5] | PBM binding z-score [6] | PBM binding z-score [7] | PBM binding z-score [8] | PBM binding z-score [9] | PBM binding z-score [10] | PBM binding z-score [11] | PBM binding z-score [12] | PBM binding z-score [13] | PBM binding z-score [14] | PBM binding z-score [15] | PBM binding z-score [16] | PBM binding z-score [17] | PBM binding z-score [18] | PBM binding z-score [19] | PBM binding z-score [20]
TCATATCGGTAATACAGGTGAAAGTCGGCATCTA | 0.812 | 0.733 | 0.448 | 0.822 | 0.305 | 1.58 | 0.895 | 2.79 | 3.92 | 3.03 | 2.51 | 1.96 | 1.47 | 0.852 | 1.2 | 0.46 | 0.585 | 0.605 | 1.17 | 0.527
CCTCGGAGGACAACACGAGGTCAGAGCTGCCAGA | 1.62 | 2.84 | 2.76 | 1.58 | -0.589 | 2.22 | 0.596 | 0.153 | -0.655 | -0.293 | 0.265 | 0.387 | -0.876 | -1.22 | 1.79 | 3.06 | 0.779 | 3.03 | 0.807 | 2.96
TCATATAGGTAAAAGGTGAAAGACGGTGTGGTAA | 2.04 | 2.03 | 0.309 | 2.05 | 0.213 | 5.1 | 9.86 | 8.73 | 9.9 | 10.6 | 5.58 | 5.42 | 1.69 | 1.75 | 3.5 | 1.66 | 0.734 | 3.13 | 1.65 | 1.91
CAAACTAGGTCACAGAGGTCAAAGGCCGTGCGTA | 7.21 | 6.33 | 6.87 | 5.9 | 1.61 | 6.36 | 10.5 | 8.37 | 7.41 | 8.58 | 8.7 | 8.85 | 6.92 | 3.61 | 5.45 | 6.54 | 10.8 | 7.58 | 2.81 | 5.22
TCATATAGGAAAAAGGTGAAAGTCGGTGTGGTAA | 1.37 | 1.47 | -0.216 | 1.38 | -0.0192 | 2.87 | 3.05 | 5.37 | 5.19 | 5.73 | 2.92 | 1.79 | 1.1 | 0.104 | 1.49 | 0.859 | 0.327 | 1.63 | 1.43 | 1.57
ACAGACAGGTGAGTGAAGGTAACTGAGCTGGACG | 0.439 | -0.0639 | -0.513 | -0.288 | -0.405 | 0.393 | 0.534 | 0.106 | -0.146 | -0.11 | 0.252 | 0.903 | -0.468 | -0.756 | -0.197 | 0.0727 | -0.00734 | 0.487 | -0.0985 | 0.632
AATACCGGGTCACTAGGCCAGAGTAGGTACGAAT | 4.09 | 3.51 | 0.369 | 2.69 | 0.134 | 5.09 | 6.97 | 5.93 | 2.96 | 4.9 | 4.09 | 6.04 | 0.988 | 0.334 | 1.7 | 2.32 | -0.108 | 3.37 | 0.616 | 3.47
CGAGACAGGTGAAAGGTAACTCAGTCTGGTACGC | 0.533 | 0.602 | -0.513 | 0.732 | -0.851 | 3.47 | 5.43 | 6.27 | 4.23 | 6.7 | 1.78 | 2.95 | 0.301 | -1.14 | 1.05 | 0.75 | -0.102 | 1.92 | -0.282 | 1.19
CCTACTGCGCCAAAGGTCATTGATTCCAATGCTC | 5.29 | 5.64 | 5.34 | 5.07 | 1.91 | 5.47 | 6.88 | 7.67 | 6.56 | 7.79 | 1.68 | 3.77 | 5.21 | 1.61 | 3.34 | 5.66 | 2.58 | 5.78 | 2.4 | 4.61
GATACAGAGTCAAGGCCAGAGTACGCGTATTGAT | -0.608 | -0.442 | -0.531 | -0.627 | -0.712 | -0.293 | 0.646 | -0.0744 | -0.0806 | -0.0588 | -0.108 | -0.0303 | 0.127 | -0.418 | -0.301 | -0.285 | -0.253 | -0.181 | -1.07 | 0.288
ATGGAAAGGTCGAAGGTGAGTATACCCACCCGAA | 4.22 | 3.27 | 0.0491 | 2.82 | 0.401 | 4.71 | 4.84 | 5.14 | 2.3 | 4.32 | -0.138 | 2.06 | 1.21 | 0.517 | 1.61 | 2.99 | 0.649 | 4.14 | 0.905 | 3.78
CGTCCAAGGTCAATGCTAGGTCCGTGAAAGCATT | 6.89 | 4.45 | 0.519 | 3.53 | 0.496 | 4.84 | 3.19 | 3.97 | 0.655 | 2.86 | 2.99 | 3.02 | 0.341 | -0.534 | 3.68 | 3.8 | 0.579 | 4.21 | 1.32 | 4.91
CCTTACGGGTCACGAGGTTACAGCACGACGAGCG | 7.17 | 4.8 | 0.542 | 4.17 | 0.337 | 6.14 | 7.89 | 6.86 | 3.81 | 5.93 | 4.58 | 5.66 | 2.08 | 2.53 | 5.5 | 5 | 0.46 | 6.67 | 2.1 | 4.71
TGAATGAGGTTATAATATCAGGGAACGTTGCAAA | 1.4 | 1.31 | 0.0955 | 1.38 | 0.0343 | 2.68 | 1.29 | 1.62 | 0.724 | 1.25 | 0.771 | 1.75 | 1.25 | 0.939 | 0.756 | 1.08 | 0.111 | 1.59 | 0.0682 | 1.08

— the supplement of paper PMC6555819
